Results as given in PubChem BioAssay (NCI).
This is part of a sample that, as a whole, favours compounds with a hit. Of some 83,000 tested, about 20% had one in any assay.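 Negative percent growth values reflect cell death: -40 means 40% of the cells present at the start died, and -100 means all died.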 Values without a mark were called inactive. The source made the active and inactive calls. Rule for the calls: active = growth percent below 10; inactive = the rest.

What was measured:
Experiment in all cases: NCI-60 one-dose screen, 48 h (100 = growth as untreated, 0 = no growth, -100 = all killed)
Details in all cases: 10 µM unless noted
[1] = system: HCT-15 colon
[2] = system: HT29 colon
[3] = system: SNB-75 CNS
[4] = system: SNB-19 CNS
[5] = system: U251 CNS
[6] = system: PC-3 prostate
[7] = system: SK-MEL-5 melanoma
[8] = system: LOX IMVI melanoma
[9] = system: SK-MEL-28 melanoma
[10] = system: SK-MEL-2 melanoma
[11] = system: EKVX NSCLC
[12] = system: SN12C renal
[13] = system: UO-31 renal
[14] = system: TK-10 renal
[15] = system: ACHN renal
[16] = system: A498 renal
[17] = system: CCRF-CEM leukemia
[18] = system: MOLT-4 leukemia

Compound	growth [1]	growth [2]	growth [3]	growth [4]	growth [5]	growth [6]	growth [7]	growth [8]	growth [9]	growth [10]	growth [11]	growth [12]	growth [13]	growth [14]	growth [15]	growth [16]	growth [17]	growth [18]
NCCn1cc(-c2nc(-c3c[nH]c4ncccc34)cs2)c2ccccc21	88.6%	98.2%	61.9%	89.4%	91.5%	70.2%	77.2%	89.9%	107%	103%	53.6%	78.7%	51.3%	148%	82.9%	88.2%	88.5%	96.4%
O=C(N/N=C/c1ccccc1SSc1ccccc1/C=N/NC(=O)c1ccccc1)c1ccccc1	21.6%	43.3%	65.8%	44.8%	34.1%	40.2%	22.5%	11.1%	39.6%	24.8%	25.8%	43.4%	18.6%	31.8%	15.4%	75.8%	16%	10.8%
C=C1C(=O)O[C@H]2[C@H]1CC/C(COC(=O)N[C@H](Cc1c[nH]c3ccccc13)C(=O)OC)=C\CC[C@@]1(C)O[C@@H]21	1.89% (active)	14.9%	82%	66.7%	72.7%	57.3%	39%	13.7%	9.69% (active)	70.4%	63.6%	41.7%	-4.81% (active)	25.8%	-17.7% (active)	83%	2.23% (active)	4.53% (active)
Cn1cc(-c2csc(-c3cn(CCCN4CCCCC4)c4ccc(F)cc34)n2)c2cccnc21	77.5%	75.2%	77.2%	90.3%	85.2%	71.5%	-27.7% (active)	85.4%	-78.9% (active)	93.5%	77.3%	83.9%	78.2%	99.7%	83.7%	73.4%	-29.9% (active)	70.4%
